The text below walks through data of PubChem BioAssay.

The structures appear in SMILES notation. The source made the active and inactive calls.

Chain of Dihydroorotate dehydrogenase (quinone), mitochondrial (Plasmodium falciparum (isolate 3D7)) (Q08210 whole entry, looked up): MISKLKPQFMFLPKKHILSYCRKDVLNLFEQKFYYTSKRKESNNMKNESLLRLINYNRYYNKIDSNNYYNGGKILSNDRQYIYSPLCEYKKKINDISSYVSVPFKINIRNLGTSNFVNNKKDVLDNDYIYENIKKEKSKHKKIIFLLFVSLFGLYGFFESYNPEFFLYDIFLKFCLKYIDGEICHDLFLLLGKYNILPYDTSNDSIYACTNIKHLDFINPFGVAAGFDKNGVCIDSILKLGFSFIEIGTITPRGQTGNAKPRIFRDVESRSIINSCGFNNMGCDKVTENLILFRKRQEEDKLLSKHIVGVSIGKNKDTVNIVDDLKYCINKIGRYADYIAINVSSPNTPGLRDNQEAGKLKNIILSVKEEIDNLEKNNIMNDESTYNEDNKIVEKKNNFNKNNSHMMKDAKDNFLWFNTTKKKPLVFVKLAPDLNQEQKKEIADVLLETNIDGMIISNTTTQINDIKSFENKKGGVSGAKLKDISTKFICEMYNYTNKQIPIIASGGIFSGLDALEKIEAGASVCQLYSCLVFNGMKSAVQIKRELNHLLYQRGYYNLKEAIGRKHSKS

The test has as its target Dihydroorotate dehydrogenase (quinone), mitochondrial (Plasmodium falciparum (isolate 3D7)) (UniProt Q08210). The test can be described thus: PfDHODH enzyme inhibitors, primary screen, biochemical, C-terminal His tag, absorbance 600 nm (AID 1175).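 Further: recombinant parasite enzyme with a five histidine tag at its C terminus; test concentration not given here.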 The settings on record: DCIP absorbance 600 nm, higher = more signal, called active from +8 up or from −8 down.
`COc1cc2c(cc1O)C(c1cccs1)N(Cc1sc3ccccc3c1Cl)CC2` (stereo unspecified): the composite z-score is -1.72 (inactive). `CC(C)(C)OC(=O)CC[C@]12N=C(c3ccc(OCCCO)cc3)O[C@H]1c1ccccc1N(Cc1ccccc1)C2=O`: the composite z-score is -0.316 (inactive). With `O=C1C2C=CC(C(O)c3ccc(I)cc3)N(Nc3ccccc3)C2C(=O)N1c1ccccc1` (stereo unspecified), the composite z-score is 0.45 (inactive). Take `C=CCN1C(=O)[C@@]2(O[C@@H](CCO)[C@H]([Si](C)(C)c3ccc(OC)cc3)[C@H]2C)c2cc(N3CCOC3=O)ccc21`: the composite z-score was 1.58 (inactive).

On to `CCOC(=O)C1=C[C@@H](C(C)(C)C)N(S(=O)(=O)c2ccc(C)cc2)[C@H]1c1cccc(Cl)c1`, for which the composite z-score is 1.08 (inactive).

`CO[C@H]1O[C@H](CO)[C@@H](OC(=O)Nc2cccc(F)c2)[C@H](OC(=O)Nc2ccccc2-c2ccccc2)[C@H]1OC(=O)Nc1ccccc1-c1ccccc1`: the composite z-score is 0.791 (inactive). Turning to `COCC(=C=CC[C@@H](O)c1ccc(OCCO)cc1)CCO`, the composite z-score is -0.789 (inactive). In the case of `C=CCC(OC(C)=O)[C@@H]1[C@@H](N(Cc2ccc(-c3cccc(C(F)(F)F)c3)o2)C(=O)Cc2ccc(OC)cc2)c2cc(OCCCO)ccc2N1C(=O)Cc1ccc2ccccc2c1` (stereo partly specified) it was 1.02 (inactive); in that of `CN1C(=O)[C@@H]2[C@@H](CC(COc3ccccc3)=C([C@H](O)CCc3ccccc3)[C@@H]2CO)C1=O`, -0.171 (inactive). In the case of `COc1cc(NN2C(C(O)C3CCCCC3)C=CC3C(=O)N(C)C(=O)C32)cc(OC)c1OC` (stereo unspecified), the composite z-score was -0.187 (inactive). In the case of `C=CCC(OC(C)=O)[C@@H]1[C@@H](N(Cc2cccc3ccccc23)C(=O)c2ccc(-c3ccccc3)cc2)c2cc(OCCCO)ccc2N1C(=O)c1ccc(-c2ccccc2)cc1` (stereo partly specified) it was -0.948 (inactive).
